In the supplement of paper PMC6555819:

Tests used:
Test in all cases: PBM binding z-score (relative to random genomic background probes); higher = stronger binding; sequences stand for … in GC…GCGATTGACAGCGTAGAATGAAGG
[1] = system: RARb homodimer (NR concentration 270 nM)
In short: (§1)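 Regression normalization was applied to scanned fluorescence from custom Agilent 4×180K protein-binding microarrays. Before scanning, arrays were incubated 1 h with ligand-free nuclear receptor dimers, and binding was detected with antibodies against each partner (one per run). Binding z-scores use the random background probes as reference.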

[2] = system: RARg:RXRa (NR concentration 270 nM, RXRa partner concentration 90 nM)
In short: as §1

[3] = system: RARg homodimer (NR concentration 270 nM)
In short: as §1

[4] = system: RXRa DBDmut IVT, anti-RXR (DBD mutation: RXRa K156A/R161A, NR concentration 90 nM)
In short: as §1

[5] = system: RXRa homodimer (NR concentration 180 nM)
In short: as §1

[6] = system: THRa:RXRa (NR concentration 90 nM, RXRa partner concentration 90 nM)
In short: as §1

[7] = system: THRa homodimer (NR concentration 90 nM)
In short: as §1

[8] = system: VDR homodimer (NR concentration 270 nM)
In short: as §1

Sequence	PBM binding z-score [1]	PBM binding z-score [2]	PBM binding z-score [3]	PBM binding z-score [4]	PBM binding z-score [5]	PBM binding z-score [6]	PBM binding z-score [7]	PBM binding z-score [8]
ACTAGCAGTCCAAGGGTCACTCAAGATTAGTCCG	3.7	3.72	3.27	0.612	3.58	2.61	0.466	1.15
TCGCGTAGGTTAGTCGGGGCATTCAGCCAACATA	0.519	0.0765	-0.112	0.21	-0.0315	1.26	-0.0265	0.208
ATCTCTAGGTACCCAAGTTCAGTGAATGCCGAAC	1.41	0.712	0.515	1.14	0.528	0.968	0.385	2
ACAGACAGGTGATTAAGGTAACTCAGGCTATCAT	0.49	0.29	0.554	0.282	0.366	2.77	1.93	0.0908
CCCTACGGGTCACTCCAGGTTATAGCATCGGAGT	3.22	4.52	4.67	0.434	4.72	4.94	0.457	1.79
AAAATGAGGTTATACGTAGATCAGGGAAGAAAGT	0.619	1.88	1.14	1.93	2.37	2.24	0.727	1.13
AGTCAAAGTTCACTTGGTAACGTAAGATTCAGCT	3.71	4.88	5.66	4.24	3.44	1.6	-0.48	4.05
CCTGCTGGGTCAATGGTCAGCTAAAGCAGCTCGC	2.5	3.24	3.33	0.787	2.48	1.26	-0.14	-0.211
TAGCCTAGGTCGGATCGGGCCAGTATACGCTATA	0.206	0.17	0.282	-1.2	-0.0599	2.67	-0.787	-0.985
TCTACTAGTTGAAGGGCAACCGACGAGTCCGTTT	0.815	0.16	0.311	1.11	0.353	-0.216	-0.254	0.707
CCTTACGGGTCACGGACAGGTTATAGCATTTGGA	3.42	6.84	5.39	1.99	6.76	3.59	0.532	1.16
TCTAGTTGGTCACGGAGGTCGCACACGACGGGTA	2.48	2.11	2.3	0.614	2.16	1.91	0.625	1.18
TCATGTAGATCAACAGGAGGTTAAGAAAGATCGA	0.329	0.904	0.374	0.621	1.04	0.683	-0.647	0.15
CGAACTAGGTCATTGTCAGGACAGTGAATAGTAA	2.62	4.33	4.35	2.31	2.37	4.27	2.09	1.82
GGAGCGAGGGCAAGTTGATAGCAGAGTTTGATGG	1.55	1.41	1.95	2.04	0.51	0.876	0.0322	1.48
GCTACCAGGCCATTTGGGTCACTCAATGACGGGC	2.15	1.21	1.57	0.386	0.86	2.21	1.39	0.491
CGTCCAAGGTCAAGGTCAGCGAAAGAGACTCGAA	5.23	6.94	7.94	3.44	6.74	4.14	3.58	3.19
CCGATTGGGGCAAAGGTTACCATACTCAGTACGA	2.03	3.52	1.64	0.678	3.76	1.84	-0.136	0.0147
TCTGCGAGGTCAACGATGGTCAGCTAATCTGCTA	4.5	6.57	7.19	3.91	7.18	4.26	2.92	3.6

Sequence	PBM binding z-score [1]	PBM binding z-score [2]	PBM binding z-score [3]	PBM binding z-score [4]	PBM binding z-score [5]	PBM binding z-score [6]	PBM binding z-score [7]	PBM binding z-score [8]
TCTTGTAGTTCAGCAGGTTAAGAAAGCTGGCCAA	1.53	1.8	1.25	1.53	1.12	0.683	0.0556	0.942
AGAATGAGGTTACCAAGGATCAGGGAAACGCTTG	1.02	1.94	1.65	0.704	2.62	2.94	1.1	0.508
TCGAGTAGGTTAGGGGCATTCCGAATGGCGTCGA	0.646	0.44	-0.221	0.278	0.54	0.556	-0.0824	0.859
CCGGCTGGGGCATAAGGTTACCATAAGCCAGCCC	1.62	1.83	1.05	-1.59	0.983	1.93	0.912	-0.374
GATACACGGTCAGCTAGAGGCCAGAGTATGGAAA	1.9	2.39	2.33	-0.51	0.403	0.349	-0.599	-0.244
TAGCCTAGGACAGATCGGGCCAGTATACGCTATA	-0.402	-0.336	0.0371	-1.01	-0.257	0.511	-0.623	-0.922
TCGAGTAGGTTAGGAGCATTCAGAATGGCGTCGA	-0.383	-0.196	-0.317	-0.149	0.0721	-0.459	-0.881	-0.161
TCTAGTTGGTCACGGAGGTCAAACACGACGGGTA	4.53	5.24	5.02	1.28	5.47	3.78	2.02	3.62
CAGCCTAGGTAAGGGCCAGTATAGGAGGAACGTT	-0.166	-0.284	0.264	-1.12	-0.418	-0.373	-0.773	-0.434
CGTCCAATGTCAGAGAGGTCAGTGAATGCCGAGT	4.14	3.35	3.8	1.27	2.57	2.75	1.37	2.91
TCTGGTAGATCAAGCAGGTTAAGAAAGCCTGAGT	-0.182	-0.3	-0.211	0.0546	0.202	-0.00478	-0.796	0.261
CGTCCAAGGTCATAGGAGGGCAGTGAAGACAGAT	4.01	5.77	5.89	3.81	5.44	4.83	2.17	3.3
TCATATAGGTAAAGGTGAGAGTCGAACGATATGA	1.28	1.29	1.33	0.713	1.64	0.888	-0.508	-0.128
GCTCGGAGGACAAGGTGAGAGCTTTGTCCGTAGA	0.56	0.159	0.805	-0.507	-0.256	1.5	0.465	-0.74
ATCTATAGGTAAAGTTCAGTGAAAGATCGATAGA	2.35	2.02	2.38	1.21	1.51	0.707	-0.456	1.95
CCTCGGAGGACAACAGGAGGTCAGAGTTGCCAGA	3.77	3.42	3.26	0.349	2	3.08	1.6	1.5
TCTCGGAGGACACGAAGGTCAGAGTTTTCCAGAG	3.77	3.25	3.92	0.753	2.03	2.83	1.19	1.93
CCTAGCAGGCGAATCTGGGTCACTCAAGGCTTGA	1.53	0.494	0.428	0.0113	0.669	2.71	0.222	-0.316
CAAACTAGGTCAAAGGTGAAAGTCGAGCCAACCA	3.44	6.43	4.84	2.14	7.81	3.65	1.03	1.05

Sequence	PBM binding z-score [1]	PBM binding z-score [2]	PBM binding z-score [3]	PBM binding z-score [4]	PBM binding z-score [5]	PBM binding z-score [6]	PBM binding z-score [7]	PBM binding z-score [8]
GCTATTAGTTGAAAGGGCATCCGAATGATTCTCG	1.52	1.04	0.981	1.01	1.15	0.356	-0.145	0.425
CCTACTGGGCGATCAGGTCATTGATATCAACGTT	2.23	1.35	1.37	0.269	1.02	2.74	2.18	1.53
CAGCCTAGGTCAGGGCCAGTACAGGAGGAACGTT	2.81	3.02	3.74	-0.352	1.45	2.02	0.539	-0.209
CCTACTGGGCCAGGGTCATTGATCAGTCAAAGCA	2.52	3.5	2.02	0.154	3.7	2.7	0.841	2.48
GGAACGAGGGCATTAGAGTTGATAGCATGGCGAT	0.848	1.11	1.65	2.84	0.695	2	-0.303	2.49
CAATCTAGGTCAAGGTCAAAGTCGGTTTGTGCCA	5.05	5.89	6.37	3.25	5.61	4.65	4.37	4.3
TTTGCTAGGTCAACGATGGTCAGCTAATCTGCTA	3.69	4.05	5.28	1.02	2.67	3.33	1.02	0.00226
TCATATAGGTAAATGCTAGGTGATAGTCCGATCT	-0.0324	0.496	0.457	1.37	0.854	0.78	0.138	0.168
AGTCAAAGTTCAGGACGAGGCAACGTAAAGCACG	2.9	3.86	4.55	3.06	2.86	2.76	0.753	1.61
TAGCCTAGGTGATGGGCCAGTATACCACGCGAAC	-0.0783	-0.276	-0.196	-1.47	-0.236	-0.153	-0.23	-0.76
GGAACGAGGGCAACGTTGATAGCATCTGTCGACG	0.961	1.37	1.79	1.56	0.986	0.981	-0.186	-0.00307
CGTCAAAGTTCAAGTAAGGTAACGTAAAGCACGC	4.18	5.63	6.15	4.54	4.68	5.33	1.95	3.69
GCTGCTAGGTCAACTGATGGTCGGCTAAAGCTCG	3.67	4.74	5.56	1.82	2.91	3.09	0.97	0.148
ATACCAAGGTGATCGTTAGGTCGTTGATACTAAC	1.02	0.983	0.72	0.203	0.459	2.26	1.49	0.472
AGAATGAGGTTATACGTGGATCAGGGAAGAAAGT	1.08	1.69	0.925	1.84	2.1	2.48	1.1	1.21
TAGCCTACGTCATGGGCCAGTATACCACGCGAAC	-0.00941	-0.29	-0.1	-0.76	-0.0748	-0.335	-0.4	-0.575
TAGCCTAGGTCAGATCGAGCCAGTATACGCTATA	1.71	2.36	3.3	-0.301	1.23	1.61	-0.233	-0.594
AGAATGAGGTTATTAAGAGCAGGGAATTGCGGTC	1.16	1.1	0.698	2.01	1.48	2.14	0.798	1.21
TCTAGCAGGCCAGCGGGTCACTCAAGAGGTACGG	2.01	2.14	1.56	0.000361	1.77	1.42	-0.34	-0.133
